Source: PubChem BioAssay
DRD3 agonist: agonists of human D3 dopamine receptor; max activation, %; AID 652048; D3R DiscoveRx beta-arrestin cells, luminescence, 90 min; P35462; 410,000 compounds, 0.58% hits; in the data active means max activation above about 30%; further: 0% is about no effect
Target sequence (P35462 whole entry, looked up): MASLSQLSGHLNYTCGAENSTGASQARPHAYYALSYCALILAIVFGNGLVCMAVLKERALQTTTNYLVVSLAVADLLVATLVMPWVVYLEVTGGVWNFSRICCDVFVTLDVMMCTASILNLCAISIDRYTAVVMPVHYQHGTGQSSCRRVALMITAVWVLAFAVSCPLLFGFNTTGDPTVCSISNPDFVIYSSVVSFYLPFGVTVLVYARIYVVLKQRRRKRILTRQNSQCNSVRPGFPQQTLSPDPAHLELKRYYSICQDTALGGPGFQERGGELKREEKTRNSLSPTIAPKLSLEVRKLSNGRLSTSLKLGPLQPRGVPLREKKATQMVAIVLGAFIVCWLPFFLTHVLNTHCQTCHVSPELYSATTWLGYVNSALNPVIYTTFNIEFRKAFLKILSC
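Agonist-mode cell screen: cells plated at 1500/well and incubated overnight at 37 °C, then exposed to library compounds for 90 min at 37 °C. Detection reagent was added for 30–60 min at room temperature, and luminescence was read.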
DRD3 antagonist: D3 dopamine receptor (human) antagonism | P35462 | 360,000 compounds, 2.5% hits | D3R cells, DiscoveRx beta-arrestin luminescence, antagonist mode; active compounds read low | max response, negative = inhibition, %; in the data active means max response below about -50%; inconclusive means no clear call, values can overlap the other calls; further: on the % scale 0 is the no-effect control and ±100 the full control effect
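Cells plated overnight at 1500 cells/well, then exposed to library compounds with dopamine controls for 90 minutes at 37 degrees C. DiscoveRx reagent added for 30–60 minutes at room temperature; luminescence read, quantitative HTS format.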
TDP1 cell noCPT: qHTS for Inhibitors of human tyrosyl-DNA phosphodiesterase 1 (TDP1): qHTS in cells in absence of CPT. DT40 Tdp1-/- hTDP1 cells, no CPT, ATP luminescence, 48 h. Potency, µM (highest dose often 46.2 µM), without a hit: top-dose activity change, negative = growth inhibition, usual class: inhibitors. 420,000 compounds, 15% hits; further: potency means the concentration at half of the fitted maximal effect; on the % scale 0 is the no-effect control and ±100 the full control effect; nearly all actives have a fitted effect of over 55% in size
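No-CPT arm: Tdp1-/-;hTDP1 DT40 cells (400/well) plus compounds, incubated ≥48 hr at 37 °C. Readout CellTiter-Glo luminescence.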
IL-1B inflam inh: inflammasome signaling inhibition, IL-1 beta readout; THP-1 LPS/ATP IL-1B secretion, AlphaLISA, 16 h; active compounds read low; activity change, % at 57.5 µM; 360,000 compounds, 4.7% hits; AID 743279; in the data active means activity change below about -50%; inconclusive means mostly about -30% to -49%; further: on the % scale 0 is the no-effect control and ±100 the full control effect
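Secreted IL-1B measured by AlphaLISA bead assay after 16 h compound exposure of THP-1 cells; compounds (final up to 57.5 uM) added 1 h before LPS (250 ng/mL) and ATP (1.25 mM) stimulation; lower signal means less secretion.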
ClpP mod: qHTS Assay for Activators of ClpP | Potency, µM (series often up to 57.5 µM), for the others: at the highest dose activity change, negative = active | ATP-dependent Clp protease proteolytic subunit (Bacillus subtilis (strain 168)), P80244 | purified B. subtilis ClpP, FRET peptide cleavage, 20 min | 340,000 compounds, 1.9% hits; active means well fitted falling curve with a large enough effect; inconclusive means small, poorly fitted or top-dose-only effect; inactive means no such curve, though single readings can be large or run the other way; further: potency means the concentration at half of the fitted maximal effect; the source files actives as falling curves though it sought activators and does not explain the sign; nearly all actives have a fitted effect of over 65% in size
Target sequence (P80244 whole entry, looked up): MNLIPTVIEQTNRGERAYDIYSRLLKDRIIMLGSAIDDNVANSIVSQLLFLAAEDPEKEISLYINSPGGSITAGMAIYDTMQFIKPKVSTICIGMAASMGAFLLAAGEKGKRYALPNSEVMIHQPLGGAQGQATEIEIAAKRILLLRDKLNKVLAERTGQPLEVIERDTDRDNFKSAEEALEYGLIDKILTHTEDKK
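Buffer: 100 mM Tris/HCl pH8, 100 mM KCl, 0.05% low protease BSA, 2.5% glycerol, 0.01% Tween-20. ClpP 10 microg/mL final; 20 min RT; delta FRET normalized to ADEP and DMSO controls.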
DT40 TDP1 CPT: DT40-hTDP1 cell growth loss with CPT; chicken DT40 Tdp1-/-;hTDP1 cells + 20 nM CPT, ATP luminescence, 48 h; Potency, µM (doses to about 46.2 µM), for inactives: at the highest dose activity change, negative = growth inhibition, most hits filed as inhibitors; 420,000 compounds, 12% hits; further: potency means the concentration at half of the fitted maximal effect; on the % scale 0 is the no-effect control and ±100 the full control effect; nearly all actives have a fitted effect of over 55% in size
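Chicken DT40 Tdp1-/- cells stably complemented with human TDP1 were seeded at 400 cells/well in medium containing 20 nM camptothecin, exposed to pin-transferred compounds, and grown at 37 °C for at least 48 hr. Viability was read as ATP luminescence.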
Active calls of the source: *; [ ] = remark or other dose. Compounds with a hit are over-represented: about 21% of the library has one in this group of screens. Unless noted, the call rests on the fitted dose curve; in most records, active means well fitted inhibition curve with a large enough effect; inconclusive means small, poorly fitted or top-dose-only effect; inactive means flat fitted curve, though single readings scatter.

Screening COc1ccccc1CN(Cc1nc2ccccc2c(=O)[nH]1)S(=O)(=O)c1ccc2ccccc2c1 returned DRD3 agonist 17, DRD3 antagonist 15, TDP1 cell noCPT 5.6µM*, IL-1B inflam inh -26, ClpP mod -3% and DT40 TDP1 CPT 3.7µM*.
For CCOC(=O)c1c(NC(=O)CSc2nc3c(c(=O)n(C)c(=O)n3C)n2C(C)C)sc(C)c1C the results were DRD3 agonist 0, DRD3 antagonist 7, TDP1 cell noCPT -3%, IL-1B inflam inh 15, ClpP mod 0% and DT40 TDP1 CPT 1%.
`CCN(CC)c1ccc2cc(-c3nc(-c4cc(OC)c(OC)c(OC)c4)no3)c(=O)oc2c1` gave DRD3 agonist 3, TDP1 cell noCPT 10µM*, ClpP mod -26% and DT40 TDP1 CPT 21µM*.
Screening O=C(Nc1ccc2c(c1)OCCO2)c1c(F)c(F)c(F)c(F)c1F returned DRD3 agonist -2, DRD3 antagonist -18, TDP1 cell noCPT inconclusive, IL-1B inflam inh -14, ClpP mod -2% and DT40 TDP1 CPT 18µM*.
For O=C(NC1CCCCC1)C(c1ccc2ncccc2c1)N(Cc1ccc2c(c1)OCO2)C(=O)c1ccc2c(c1)OCCO2 (stereo not drawn) the results were DRD3 agonist 4, DRD3 antagonist 1, TDP1 cell noCPT 26µM*, IL-1B inflam inh -2 and DT40 TDP1 CPT inconclusive.
For CON(C)C(=O)/C=C/c1ccc([B-](F)(F)F)cc1 the results were DRD3 agonist 10, DRD3 antagonist -9, TDP1 cell noCPT -26%, IL-1B inflam inh 0, ClpP mod 1% and DT40 TDP1 CPT inconclusive.
Screening O=C(CNC(=O)c1ccc(Cl)cc1)NCc1ccccn1 returned DRD3 agonist 1, DRD3 antagonist -2, TDP1 cell noCPT -8%, IL-1B inflam inh 4, ClpP mod -2% and DT40 TDP1 CPT -6%.
`Oc1ccc(/C=N/n2c(-c3ccco3)csc2=Nc2cccnc2)c(O)c1` gave DRD3 agonist 18, DRD3 antagonist 43, TDP1 cell noCPT 15µM*, IL-1B inflam inh 21, ClpP mod -3% and DT40 TDP1 CPT 12µM*.
For COc1ccc(-c2nc(SCCOc3cc(C)ccc3C(C)C)n3[nH]c(=O)cc3n2)cc1 the results were DRD3 agonist -9, TDP1 cell noCPT 18µM*, ClpP mod inconclusive and DT40 TDP1 CPT inconclusive.
COc1ccc(-c2nc3ccccc3n2Cc2ccc(C(C)C)cc2)cc1 was read as DRD3 agonist -15 and ClpP mod 4%.
For Cc1cccc(C(=O)N2CCc3cc(CNC(=O)COc4ccc(Cl)cc4)ccc32)c1 the results were DRD3 agonist -9, TDP1 cell noCPT -20%, ClpP mod -18% and DT40 TDP1 CPT -28%.
For CCN1C(=O)C(CC(=O)Nc2ccc(OC)cc2)N(CCc2ccccc2)C1=S (stereo not drawn) the results were DRD3 agonist 5, DRD3 antagonist -3, TDP1 cell noCPT -20%, IL-1B inflam inh -76*, ClpP mod 1% and DT40 TDP1 CPT 4%.
Screening CCOC(=O)CNC(=O)CSc1nc(-c2ccccc2)ns1 returned DRD3 agonist 6, DRD3 antagonist 7, TDP1 cell noCPT inconclusive, IL-1B inflam inh 12 and DT40 TDP1 CPT inconclusive.
`CC(C)(C)C(=O)Nc1sc2c(c1C#N)CCC2` gave DRD3 agonist 3, DRD3 antagonist -3, TDP1 cell noCPT 0%, IL-1B inflam inh 15 and DT40 TDP1 CPT 0%.
Screening Cc1cc(Cl)ccc1-c1cc2nc(NCCCN(C)C)n(C)c(=O)c2s1 returned DRD3 agonist -8, DRD3 antagonist -19, TDP1 cell noCPT 13µM*, IL-1B inflam inh -11, ClpP mod -17% and DT40 TDP1 CPT 23µM*.
CC(=O)c1cc(-c2ccccc2)n(CCC(=O)NC2CCCC2)c1C was read as DRD3 agonist 1, DRD3 antagonist 11, TDP1 cell noCPT 23%, IL-1B inflam inh 0 and DT40 TDP1 CPT 22%.
Screening CCc1ccc(NC(=O)Nc2cn(C)c(=O)c3ccccc23)cc1 returned DRD3 agonist 14, TDP1 cell noCPT 21µM*, ClpP mod inconclusive and DT40 TDP1 CPT 21µM*.
Cc1ccc(-n2ncc3c2CCCC3NC(=O)c2ocnc2C)cc1C (stereo not drawn) was read as DRD3 agonist 21, DRD3 antagonist 2, TDP1 cell noCPT 7.3µM*, IL-1B inflam inh -3, ClpP mod 0% and DT40 TDP1 CPT 10µM*.
Screening COc1ccc(C(=O)N/N=C/c2ccc(N(C)c3ccccc3)cc2)cc1 returned DRD3 agonist -9, DRD3 antagonist 5, TDP1 cell noCPT 23µM*, IL-1B inflam inh inconclusive, ClpP mod 4% and DT40 TDP1 CPT inconclusive.
Cc1nc2cc(NC(=O)[C@@H]3C[C@@H](Sc4ccccn4)CN3Cc3cccc(F)c3)ccc2s1 was read as TDP1 cell noCPT -19% and DT40 TDP1 CPT 15%[9.04 µM].
Screening COc1ccc(C(=O)N2CCC3(CC2)CN(C(=O)NC(C)C)C3)cc1 returned TDP1 cell noCPT 1% and DT40 TDP1 CPT 10%.
`CSc1c(C#N)c(N)c(C#N)c2c1COC(C)(C)C2` gave DRD3 agonist 26, DRD3 antagonist 18, TDP1 cell noCPT -21%, IL-1B inflam inh 16, ClpP mod 14µM* and DT40 TDP1 CPT -28%.
Screening Cc1nn(-c2ccccc2)c2c1C(c1ccc([N+](=O)[O-])cc1)N1C(=N2)C(=O)Nc2ccccc21 (stereo not drawn) returned DRD3 agonist 4, DRD3 antagonist 3, TDP1 cell noCPT 15µM*, IL-1B inflam inh -75*, ClpP mod -1% and DT40 TDP1 CPT inconclusive.
`Cc1ccc(-c2cn3cccnc3n2)cc1NC(=O)Nc1ccc(F)cc1` gave DRD3 agonist -4 and ClpP mod -20%.
Screening COc1ccc(C2C(C#N)=C(SCC(=O)Nc3ccc(C)cc3)NC3=C2C(=O)CC(C)(C)C3)cc1 (stereo not drawn) returned DRD3 agonist 3, DRD3 antagonist -6, TDP1 cell noCPT 16µM*, IL-1B inflam inh -57*, ClpP mod 22µM* and DT40 TDP1 CPT 23µM*.
